Where a name gives a salt, the structure may show the parent alone. ± gives the standard deviation of the averaged measurements.
Assays:
Experiment in all cases: growth (OD600 after 10 h); higher = more growth (less inhibition)
[1] = tested on: E. coli TESEC Alr+ wild-type control; conditions: compound 0.1 mM; raw OD600 reference: median of DMSO wells 0.241, cell-free background 0.041
Description: (§1)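 TESEC Mtb Alr E. coli, or the Alr+ wild-type control, in 384-well plates with Prestwick library compounds at 0.1 mM and 1% DMSO, across arabinose induction levels of 1E3 to 1E7 nM. Growth is read as OD600 after 10 h at 37 °C in triplicate biological replicates.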

E. coli TESEC Mtb Alr [2] = conditions: compound 0.1 mM
Description: as §1

E. coli TESEC Mtb Asd = conditions: compound 0.1 mM
Description: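 TESEC E. coli strains in which the native enzyme is deleted and replaced by arabinose-inducible Mtb Asd, DapB, CysH or TrpD, each grown in its selective medium. Strains were screened against the Prestwick library at 0.1 mM and 1% DMSO in 384-well format at low and high arabinose induction. Growth is read as OD600 after 10 h in triplicate.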

[3] = tested on: E. coli TESEC Alr+ wild-type control; conditions: compound 0.1 mM; raw OD600 reference: median of DMSO wells 0.49, cell-free background 0.052
Description: (§2)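 TESEC Mtb Alr E. coli (ΔaraC ΔtolC ΔentC Δalr ΔdadX, arabinose-inducible Mtb Alr) or the Alr+ wild-type control strain, grown in defined M9-fructose medium without D-alanine in 96-well plates with Prestwick library compounds at 0.1 mM and 1% DMSO. Low Alr induction is 0.1 µM arabinose and high induction is 10 mM arabinose.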

E. coli TESEC Mtb Alr [4] = conditions: compound 0.1 mM; remark: listed apart in the source
Description: as §2

[5] = arabinose 1000 nM, raw OD600 reference: median of DMSO wells 0.294, cell-free background 0.041
[6] = arabinose 10000 nM, raw OD600 reference: median of DMSO wells 0.264, cell-free background 0.041
[7] = arabinose 100000 nM, raw OD600 reference: median of DMSO wells 0.201, cell-free background 0.041
[8] = arabinose 1000000 nM, raw OD600 reference: median of DMSO wells 0.193, cell-free background 0.041
[9] = arabinose 10000000 nM, raw OD600 reference: median of DMSO wells 0.146, cell-free background 0.041
[10] = arabinose induction (level): High, raw OD600 reference: median of DMSO wells 0.331, cell-free background 0.041
[11] = arabinose induction (level): Low, raw OD600 reference: median of DMSO wells 0.417, cell-free background 0.041
[12] = arabinose 100 nM, raw OD600 reference: median of DMSO wells 0.413, cell-free background 0.052
[13] = arabinose 10000000 nM, raw OD600 reference: median of DMSO wells […], cell-free background 0.052

Row | SMILES | growth [1] | growth (E. coli TESEC Mtb Alr [2]; [5]) | growth (E. coli TESEC Mtb Alr [2]; [6]) | growth (E. coli TESEC Mtb Alr [2]; [7]) | growth (E. coli TESEC Mtb Alr [2]; [8]) | growth (E. coli TESEC Mtb Alr [2]; [9]) | growth (E. coli TESEC Mtb Asd; [10]) | growth (E. coli TESEC Mtb Asd; [11]) | growth [3] | growth (E. coli TESEC Mtb Alr [4]; [12]) | growth (E. coli TESEC Mtb Alr [4]; [13])
1 | CCN(CC)C(=O)C1(c2ccccc2)CC1CN (stereo unspecified) [Milnacipran hydrochloride] | 0.233 ± 0.011 | 0.298 ± 0.0046 | 0.271 ± 0.0097 | 0.202 ± 0.006 | 0.182 ± 0.02 | 0.151 ± 0.0028 | 0.239 ± 0.024 | 0.385 ± 0.033 | 0.547 ± 0.052 | 0.424 ± 0.014 | 0.322 ± 0.0073
2 | CCN1CCCC(OC(=O)C(c2ccccc2)c2ccccc2)C1 (stereo unspecified) [Piperidolate hydrochloride] | 0.18 ± 0.0021 | 0.264 ± 0.0065 | 0.259 ± 0.012 | 0.161 ± 0.01 | 0.157 ± 0.0096 | 0.136 ± 0.0042 | 0.176 ± 0.025 | 0.428 ± 0.14 | 0.555 ± 0.023 | 0.4174 ± 0.0019 | 0.329 ± 0.011
3 | COc1cc(C(=O)NCc2ccc(OCCN(C)C)cc2)cc(OC)c1OC [Trimethobenzamide hydrochloride] | 0.2204 ± 0.0014 | 0.295 ± 0.0097 | 0.254 ± 0.011 | 0.201 ± 0.017 | 0.158 ± 0.0074 | 0.159 ± 0.0019 | 0.227 ± 0.059 | 0.385 ± 0.015 | 0.464 ± 0.066 | 0.412 ± 0.005 | 0.354 ± 0.022
4 | CCCCOc1cc(C(=O)NCCN(CC)CC)c2ccccc2n1 [Dibucaine] | 0.216 ± 0.016 | 0.281 ± 0.0065 | 0.26283 ± 0.00023 | 0.208 ± 0.0075 | 0.154 ± 0.0091 | 0.174 ± 0.0038 | 0.239 ± 0.058 | 0.3947 ± 0.0033 | 0.452 ± 0.017 | 0.415 ± 0.0019 | 0.321 ± 0.025
5 | CN(C)CCOC(c1ccc(Cl)cc1)c1ccccn1 (stereo unspecified) [Carbinoxamine maleate salt] | 0.2081 ± 0.00038 | 0.297 ± 0.017 | 0.265 ± 0.006 | 0.196 ± 0.034 | 0.187 ± 0.018 | 0.13 ± 0.011 | 0.259 ± 0.023 | 0.44 ± 0.01 | 0.438 ± 0.022 | 0.393 ± 0.015 | 0.332 ± 0.021
6 | COc1ccc([C@@H]2CC(=O)c3c(O)cc(O[C@@H]4O[C@H](CO[C@@H]5O[C@@H](C)[C@H](O)[C@@H](O)[C@H]5O)[C@@H](O)[C@H](O)[C@H]4O)cc3O2)cc1O [Hesperidin] | 0.223 ± 0.0074 | 0.289 ± 0.016 | 0.251 ± 0.0089 | 0.205 ± 0.0089 | 0.177 ± 0.0064 | 0.145 ± 0.0031 | 0.22 ± 0.035 | 0.284 ± 0.06 | 0.521 ± 0.053 | 0.407 ± 0.0099 | 0.388 ± 0.028
7 | Cc1[nH]c(=O)c(C#N)cc1-c1ccncc1 [Milrinone] | 0.199 ± 0.0031 | 0.27 ± 0.0094 | 0.229 ± 0.0033 | 0.169 ± 0.018 | 0.136 ± 0.0068 | 0.148 ± 0.0037 | 0.304 ± 0.06 | 0.329 ± 0.054 | 0.636 ± 0.046 | 0.43 ± 0.0055 | 0.305 ± 0.0071
8 | CCC[C@@H]1C[C@@H](C(=O)N[C@@H]([C@H]2O[C@H](SC)[C@H](O)[C@@H](O)[C@H]2O)[C@@H](C)O)N(C)C1 [Lincomycin hydrochloride] | 0.0958 ± 0.0084 | 0.122 ± 0.011 | 0.086 ± 0.003 | 0.113 ± 0.0046 | 0.0692 ± 0.0033 | 0.0731 ± 0.00091 | 0.151 ± 0.017 | 0.204 ± 0.02 | 0.486 ± 0.057 | 0.443 ± 0.0099 | 0.12 ± 0.019
9 | Cc1cnc(C(=O)NCCc2ccc(S(=O)(=O)NC(=O)NC3CCCCC3)cc2)cn1 [Glipizide] | 0.252 ± 0.0045 | 0.289 ± 0.0034 | 0.263 ± 0.0066 | 0.193 ± 0.019 | 0.183 ± 0.0084 | 0.141 ± 0.0039 | 0.341 ± 0.084 | 0.406 ± 0.029 | 0.506 ± 0.049 | 0.419 ± 0.0083 | 0.222 ± 0.025
10 | CCCCC1C(=O)N(c2ccccc2)N(c2ccccc2)C1=O [Phenylbutazone] | 0.17293 ± 0.00015 | 0.224 ± 0.0029 | 0.234 ± 0.023 | 0.124 ± 0.0055 | 0.0869 ± 0.0014 | 0.132 ± 0.0036 | 0.145 ± 0.0034 | 0.261 ± 0.083 | 0.576 ± 0.075 | 0.399 ± 0.0095 | 0.283 ± 0.034
11 | CC(C)c1ccc2oc3nc(N)c(C(=O)O)cc3c(=O)c2c1 [Amlexanox] | 0.158 ± 0.003 | 0.157 ± 0.015 | 0.307 ± 0.0078 | 0.157 ± 0.0046 | 0.248 ± 0.024 | 0.166 ± 0.011 | 0.3928 ± 0.003 | 0.23 ± 0.056 | 0.416 ± 0.015 | 0.0761 ± 0.019 | 0.279 ± 0.018
12 | O=C1CCc2ccc(OCCCCN3CCN(c4cccc(Cl)c4Cl)CC3)cc2N1 [Aripiprazole] | 0.171 ± 0.013 | 0.243 ± 0.021 | 0.298 ± 0.02 | 0.15 ± 0.005 | 0.1175 ± 0.001 | 0.159 ± 0.006 | 0.21 ± 0.022 | 0.391 ± 0.036 | 0.418 ± 0.077 | 0.0572 ± 0.0048 | 0.0531 ± 0.0021
13 | CC[C@@]1(O)C(=O)OCc2c1cc1n(c2=O)Cc2cc3c(CN(C)C)c(O)ccc3nc2-1 [Topotecan] | 0.235 ± 0.0064 | 0.271 ± 0.01 | 0.271 ± 0.0034 | 0.345 ± 0.039 | 0.127 ± 0.0043 | 0.183 ± 0.015 | 0.214 ± 0.029 | 0.317 ± 0.044 | 0.483 ± 0.024 | 0.393 ± 0.0043 | 0.269 ± 0.0042
14 | O=C1CN(/N=C/c2ccc([N+](=O)[O-])o2)C(=O)N1 [Nitrofurantoin] | 0.0453 ± 0.00076 | 0.181 ± 0.0058 | 0.0822 ± 0.0037 | 0.04437 ± 0.00021 | 0.0737 ± 0.0054 | 0.0451 ± 0.00093 | 0.196 ± 0.034 | 0.341 ± 0.038 | 0.053 ± 0.00026 | 0.0546 ± 0.0087 | 0.055 ± 0.0017
15 | CNCCC(Oc1ccccc1OC)c1ccccc1 (stereo unspecified) [Nisoxetine hydrochloride] | 0.206 ± 0.015 | 0.258 ± 0.011 | 0.2337 ± 0.0022 | 0.173 ± 0.004 | 0.153 ± 0.0049 | 0.139 ± 0.0023 | 0.247 ± 0.049 | 0.405 ± 0.026 | 0.566 ± 0.12 | 0.4 ± 0.011 | 0.346 ± 0.018
16 | Nc1nc(F)nc2c1ncn2[C@@H]1O[C@H](CO)[C@@H](O)[C@@H]1O [Fludarabine] | 0.207 ± 0.0038 | 0.216 ± 0.0082 | 0.241 ± 0.0025 | 0.168 ± 0.011 | 0.185 ± 0.0037 | 0.133 ± 0.0056 | 0.272 ± 0.031 | 0.222 ± 0.035 | 0.626 ± 0.044 | 0.411 ± 0.0067 | 0.31 ± 0.004
